About 79,000 compounds went through this panel and 15% of them were active in at least one assay; those are over-represented in the sample as a whole. Unmarked numbers belong to inactive results. Active and inactive are the calls of the source. Cut-off read from the data, not from the text of the source: active = growth inhibition above about 70%; inactive = the rest. Where a SMILES comes first, the peptide text is derived from it. The star is where a group is joined. Cbz = O=C(OCc1ccccc1)*

The values below come from PubChem BioAssay (NCI).

A short description of experiment [1]: NCI Yeast Anticancer Drug Screen. Data for the rad50 strain (AID 155).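 Note: 0% = growth of vehicle-only cultures of the same strain.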 As to conditions: S. cerevisiae rad50 strain growth inhibition; at 50.0 µM; stronger effect = higher value. Put shortly:
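Relative growth inhibition (compound vs vehicle) was measured in yeast with a defined repair-gene alteration.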

Experiment [2] can be described thus: NCI Yeast Anticancer Drug Screen. Data for the mec2-1 strain (AID 157). The conditions noted are these: S. cerevisiae mec2-1 strain, at 50.0 µM, stronger effect = higher value. Put shortly:
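Each compound was tested on mec2-1 yeast, a strain altered in DNA damage repair or cell cycle control. Growth inhibition is reported relative to vehicle.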

Experiment [3] in a line: NCI Yeast Anticancer Drug Screen. Data for the sgs1 mgt1 strain (AID 161).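 Note: 0% = growth of cultures given vehicle only.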 The conditions noted are these: S. cerevisiae sgs1 mgt1 strain, at 50.0 µM, stronger effect = higher value. A digest of the protocol: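 Inhibition of yeast growth, normalised to vehicle-treated controls, is reported for a strain bearing genetic alterations in DNA damage repair.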
Experiment [4] can be described thus: NCI Yeast Anticancer Drug Screen. Data for the cln2 rad14 strain (AID 165).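 Note: 0% = growth equal to vehicle treated cultures.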 As to conditions: S. cerevisiae cln2 rad14 strain, at 50.0 µM, stronger effect = higher value. A digest of the protocol: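 Test compounds were added to cln2 rad14 yeast cultures; inhibition of growth was then determined by comparison with vehicle treatment.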
The nature of experiment [5]: NCI Yeast Anticancer Drug Screen. Data for the bub3 strain (AID 167). As to conditions: S. cerevisiae bub3 mutant strain, at 50.0 µM, stronger effect = higher value. Put shortly: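 Screening used yeast with an engineered genetic alteration affecting cell cycle control. Compound-exposed cultures were compared with vehicle cultures, and reduced growth was taken as inhibition.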

Experiment [6] is described as follows: NCI Yeast Anticancer Drug Screen. Data for the mlh1 rad18 strain (AID 175). The conditions noted are these: S. cerevisiae mlh1 rad18 strain growth inhibition; at 50.0 µM; stronger effect = higher value. Put shortly:
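Inhibition values reflect reduced growth of mutant yeast versus vehicle-treated controls following compound exposure; the mutations affect DNA damage repair.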

Turning to `CC(=O)Oc1cccc2ccccc12`, the growth inhibition in experiment [1] was -23.4%; in experiment [2] it was -25.5%; in experiment [3] it was 1%; in experiment [4] it was -109%; in experiment [5], -36.8%; in experiment [6], -5.65%.
In the case of `CN(C)c1ccc(/C=N/N=C2\C(=O)Nc3c(Cl)cc(Cl)cc32)cc1`, the growth inhibition in experiment [1] is 25.2%; in experiment [2], -0.25%; in experiment [3], 56.8%; in experiment [4], 43.1%; in experiment [5] it was 43.5%; in experiment [6], 78.8% (active).
`CC(C)(C(N)=O)c1ccccc1`: the growth inhibition in experiment [1] is -28.1%; in experiment [2] it was -3.85%; in experiment [3], 16.6%; in experiment [4], -28.4%; in experiment [5], -1.55%; in experiment [6] it was -5.05%.
In the case of `COC(=O)/C=C/c1ccc(OC)c(OC)c1`, the growth inhibition in experiment [1] was 22.3%; in experiment [2] it was 0.4%; in experiment [3], 13.6%; in experiment [4] it was -2.2%; in experiment [5] it was 64.5%; in experiment [6], 50%.
On to `O=C(O)C1C2CCC(O2)C1C(=O)NCc1cccnc1` (stereo unspecified), for which the growth inhibition in experiment [1] was 23.1%; in experiment [2], -3.8%; in experiment [3], -11.7%; in experiment [4] it was -9.9%; in experiment [5], -11%; in experiment [6], 2.85%.
As to `CCC(=O)c1ccc([N+](=O)[O-])cc1`, the growth inhibition in experiment [1] is -14.2%; in experiment [2], -18.2%; in experiment [3] it was -24.7%; in experiment [4] it was -59.4%; in experiment [5] it was 1.95%; in experiment [6] it was -10.2%.
As for `NC(=O)C(=O)C1CCC2=C(Sc3ccccc3N2)C1=O` (stereo unspecified), the growth inhibition was 39.5% in experiment [1]; -5.4% in experiment [2]; -6.35% in experiment [3]; 30.1% in experiment [4]; 34% in experiment [5]; 4.5% in experiment [6].
Consider `CCOC(=O)NN1C(=O)c2cccc3c([N+](=O)[O-])ccc(c23)C1=O`, for which the growth inhibition in experiment [1] was 86.2% (active); in experiment [2] it was 61.9%; in experiment [3] it was 93.5% (active); in experiment [4], 88.4% (active); in experiment [5], 78.3% (active); in experiment [6], 85.8% (active).
As to `CCOC(=O)C(CN(CC)CC)c1ccccc1` (stereo unspecified), the growth inhibition is -1.15% in experiment [1]; -6.35% in experiment [2]; -3.25% in experiment [3]; 1.8% in experiment [4]; 1.95% in experiment [5]; 10.3% in experiment [6].
`Nc1cc(Cl)ccc1N1C(=O)C=CC1=O`: the growth inhibition in experiment [1] was -26.6%; in experiment [2] it was -14.8%; in experiment [3], 1.25%; in experiment [4], -6.25%; in experiment [5], -9.1%; in experiment [6], 18.6%.
Take `CC1=C(O)CC(=O)C1`: the growth inhibition in experiment [1] is -14%; in experiment [2], -8.8%; in experiment [3] it was -6.9%; in experiment [4], 0.2%; in experiment [5], 6.4%; in experiment [6] it was -9.45%.
For `CSCCC(NC(=O)C(Cc1ccccc1)NC(=O)OCc1ccccc1)C(=O)O` (stereo not drawn) (Cbz-Phe-Met-OH; configuration not given here), the growth inhibition is 5.1% in experiment [1]; -13.2% in experiment [2]; -1% in experiment [3]; -40.4% in experiment [4]; -4.95% in experiment [5]; 4.85% in experiment [6].
Turning to `CCN(CC)C1CCC(C2c3cc4c(cc3OC(N3CCOCC3)C2C)OCO4)CC1` (stereo unspecified), the growth inhibition was -11.1% in experiment [1]; -18.4% in experiment [2]; -22.8% in experiment [3]; -63% in experiment [4]; 7.95% in experiment [5]; -22.4% in experiment [6].
With `CN(C)C(=S)/N=c1\ssc(=S)n1Cc1cccs1`, the growth inhibition in experiment [1] was -11.1%; in experiment [2] it was -19.5%; in experiment [3] it was -19.6%; in experiment [4] it was 6.75%; in experiment [5], -9.4%; in experiment [6], 12%.
Consider `CC(=O)OCC1OC(N2C(S)=C(C#N)C(c3ccco3)C(C(C)=O)=C2c2ccccc2)C(OC(C)=O)C(OC(C)=O)C1OC(C)=O` (stereo unspecified), for which the growth inhibition in experiment [1] is 21.4%; in experiment [2], 15.4%; in experiment [3], -0.25%; in experiment [4] it was -7.4%; in experiment [5] it was -19.4%; in experiment [6] it was -6.15%.
As for `OCCN(CCO)c1ccc(-n2cnc3c(=S)nc[nH]c32)cc1`, the growth inhibition in experiment [1] was -3.1%; in experiment [2], -3%; in experiment [3], 5.55%; in experiment [4], -43.8%; in experiment [5] it was 8.35%; in experiment [6] it was -4.15%.
Regarding `CN(/N=C/c1ccnc2ccccc12)c1ccc([N+](=O)[O-])cc1[N+](=O)[O-]`, the growth inhibition in experiment [1] is -31.3%; in experiment [2], -10.9%; in experiment [3] it was -19.5%; in experiment [4] it was 8.1%; in experiment [5], -6.95%; in experiment [6], -12.6%.
Turning to `COC1C(CO)OC(n2c3c(Cl)cccc3c3c4c(c5c6cccc(Cl)c6[nH]c5c32)C(=O)NC4=O)C(O)C1O` (stereo unspecified), the growth inhibition in experiment [1] was 16.8%; in experiment [2] it was 8.45%; in experiment [3], -1.4%; in experiment [4] it was 20.4%; in experiment [5], 7.4%; in experiment [6], -21.1%.
Take `Cc1ccccc1OCC(C)OC(N)=O` (stereo unspecified): the growth inhibition is 6.1% in experiment [1]; -11.4% in experiment [2]; 2.1% in experiment [3]; -16.4% in experiment [4]; 7% in experiment [5]; 6.15% in experiment [6].
Turning to `Nc1nc(-c2ccccc2)nc2nc[nH]c12`, the growth inhibition in experiment [1] was 8.75%; in experiment [2], -3.9%; in experiment [3], -20.3%; in experiment [4] it was -2.2%; in experiment [5], 0.85%; in experiment [6], 5.85%.
For the compound `CC1CCCC(CCO)CC1` (stereo unspecified), the growth inhibition in experiment [1] was 11.6%; in experiment [2] it was 5.8%; in experiment [3], 6.4%; in experiment [4] it was 0.1%; in experiment [5], 15.7%; in experiment [6], 6.3%.
